ARNT-TACC3 inh: disruptors of ARNT/TACC3 protein interaction, primary screen, biochemical, AlphaScreen, single concentration. AlphaScreen His-ARNT PAS-B/GST-TACC3 binding, luminescence; TACC3 fragment carries E629A point mutation. inhibition, % at 9.99 µM. 0.66% of 390,000 active. AID 623870, 2012;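 active = mean inhibition of replicates at least 50% and at least half of replicates each reaching 50%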
Neddyl block: inhibitors of cullin neddylation, primary screen, biochemical, TR-FRET, uHTS, NAE and Ubc12. NEDD8-conjugating enzyme Ubc12 (Homo sapiens) + NEDD8-activating enzyme E1 regulatory …. inhibition, % at 25 µM. 0.58% of 360,000 active. AID 651699, 2012; in the data active = inhibition above about 36%
NadD inh: inhibitors of S. aureus NadD, primary screen, biochemical, colorimetric, uHTS | purified NadD enzyme, colorimetric absorbance read-out | inhibition, % at 20 µM | 0.78% of 360,000 active | AID 602399, 2012; in the data active = inhibition above about 26%
sPLA2-III inh: human group III sPLA2 inhibitors, primary screen, biochemical, QFRET, BODIPY PC-A2 liposome substrate; 0.56% of 370,000 active; AID 743126, 2013; inhibition, % at 12.2 µM; QFRET BODIPY PC-A2 liposome hydrolysis, fluorescence;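 active = inhibition above mean plus 3 SD of compounds lying within the high and low control bounds, cut at about 19% in these data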
Target sequence (Q9NZ20 whole entry, looked up): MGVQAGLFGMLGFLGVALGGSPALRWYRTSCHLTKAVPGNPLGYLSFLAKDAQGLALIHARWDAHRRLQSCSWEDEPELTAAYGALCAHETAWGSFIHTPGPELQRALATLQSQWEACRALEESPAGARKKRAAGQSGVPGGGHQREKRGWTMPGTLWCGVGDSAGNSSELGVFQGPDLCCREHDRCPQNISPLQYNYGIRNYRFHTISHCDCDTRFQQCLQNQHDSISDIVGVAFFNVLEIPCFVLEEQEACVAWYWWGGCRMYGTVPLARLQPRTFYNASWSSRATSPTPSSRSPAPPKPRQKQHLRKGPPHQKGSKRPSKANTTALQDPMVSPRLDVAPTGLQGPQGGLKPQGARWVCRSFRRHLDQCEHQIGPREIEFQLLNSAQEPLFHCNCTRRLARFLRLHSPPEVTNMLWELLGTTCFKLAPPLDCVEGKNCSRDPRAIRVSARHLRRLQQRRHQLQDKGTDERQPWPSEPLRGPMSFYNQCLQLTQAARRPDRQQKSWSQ
DAGLB inhibitor: DAGLB lipase inhibitors, primary screen, biochemical, fluorescence, HTS; inhibition, % at 5.17 µM; HEK293T DAGLB membrane lysate, EnzChek fluorogenic substrate; Diacylglycerol lipase-beta (Homo sapiens), Q8NCG7; 0.059% of 340,000 active; in the data active = inhibition above about 34%
Numbers stand for hits; . = inactive; / = no result shown. Rows were chosen to be rich in hits. Some 2% of all compounds tested hit in one or more screens of this group.

SMILES	ARNT-TACC3 inh	Neddyl block	NadD inh	sPLA2-III inh	DAGLB inhibitor
COc1cc2c(cc1OC)-c1cc(Nc3ccc(C(=O)O)cc3)nc(=O)n1CC2	46	.	.	.	.
COC(=O)C[C@@H]1C=C[C@H](NS(=O)(=O)c2ccccc2F)[C@H](CO)O1	.	/	/	/	/
O=C(N/N=C/c1ccccn1)c1ccncc1	69	.	.	.	.
NS(=O)(=O)c1ccc(CCNC(=O)c2ccc3nc4ccc(Cl)cc4c(=O)n3c2)cc1	.	47	.	.	.
COc1cc2nc(Nc3ccc(C)c(Cl)c3)nc(N)c2cc1OC	.	48	.	.	.
O=C1CCCN1CCCNc1ncnc2c1cnn2-c1ccc(Cl)cc1	.	.	.	.	.
Nc1cc(C(=O)O)ccc1Nc1ccccc1	.	48.5	.	.	.
Cc1c(OC(C)C(=O)NCCN2CCOCC2)ccc2c3c(c(=O)oc12)CCCC3 (configuration not stated)	.	41.2	.	.	.
O=C1/C(=C/c2cccnc2)Oc2cc(OS(=O)(=O)c3ccc(F)cc3)ccc21	60	.	.	.	.
COc1cc2nc(Nc3ccc(C)c(C)c3)nc(N)c2cc1OC	50	.	.	.	.
CN1CCN(c2nc(N3CCN(CCO)CC3)nc3ccccc23)CC1	/	44.7	.	.	.
CO[C@@H]1CN(C)C(=O)c2ccc(NC(=O)Nc3ccc(Cl)cc3)cc2OC[C@H](C)N(C(=O)Nc2c(C)noc2C)C[C@@H]1C	.	/	/	/	/
CCC(=O)N1[C@H](CN(C)C(=O)c2ccccc2F)[C@@H](c2ccccc2)[C@@H]1CO	.	/	/	/	/
CO[C@H]1CN(C)C(=O)c2cc(NC(=O)NC3CCCCC3)ccc2OC[C@@H](C)N(CC2CC2)C[C@H]1C	.	/	/	/	/
c1ccc(-c2n[nH]c(-c3ccccn3)n2)cc1	57	.	.	.	.
C[C@H]1CN([C@@H](C)CO)C(=O)c2cc(-c3ccccc3F)cnc2O[C@@H]1CN(C)C(=O)NC1CCCC1	.	/	/	/	/
O=C(NCc1ccccn1)c1ccc(-c2ccccc2)cc1	.	.	.	.	.
O=C1NC(=O)c2c(NC(=O)C3CCCO3)cccc21 (configuration not stated)	.	.	.	.	.
Cc1cccc(C)c1Nc1n[nH]c(=S)s1	/	.	.	.	.
COCC(=O)Nc1ccc2c(c1)[C@H]1C[C@@H](CC(=O)NC3CCCCC3)O[C@H](CO)[C@H]1O2	.	/	/	/	/
CCOC(=O)c1cc(C#N)c(SCc2cccc3ccccc23)nc1C	.	.	.	.	.
CCC1=NN2C(=N)/C(=C/c3ccc(OS(=O)(=O)c4ccccc4)cc3)C(=O)N=C2S1	.	.	34	/	.
Oc1[nH]c2ccc(Br)cc2c1N=NC(=S)N1CCOCC1	66	.	.	.	.
Cc1ccc(/C(O)=C/C(=O)C(=O)NNC(=O)C(O)(c2ccccc2)c2ccccc2)cc1	.	.	.	.	.
O=C(CSc1nc2[nH]ncc2c(=O)[nH]1)NCc1ccccc1	.	.	.	.	.
SMILES	ARNT-TACC3 inh	Neddyl block	NadD inh	sPLA2-III inh	DAGLB inhibitor
O=C(CCCN1C(=O)S/C(=C\c2ccccc2)C1=O)NNC(=O)c1ccccc1O	.	.	.	25	.
O=C(Nc1nnc(-c2cccnc2)o1)c1cccc(Cl)c1	52	.	.	.	.
COc1ccc(/C(C)=N/NC(=O)C2CC2)cc1	.	.	.	.	.
CCCN1C[C@H](C)[C@H](OC)CN(C)C(=O)c2ccc(NC(=O)c3ccccc3)cc2OC[C@@H]1C	.	/	/	/	/
c1ccc(-n2c(Cc3cn4ccsc4n3)nnc2N2CCOCC2)cc1	45	.	.	.	.
Cc1cccc(-n2ncc3c(NCCCN4CCCC4=O)ncnc32)c1	.	38	.	.	.
CC(C)C1COC(c2cccn2Cc2ccccc2Cl)=N1 (configuration not stated)	/	.	.	.	.
